The source of these data is PubChem BioAssay (EPA / NIEHS).

Each structure is given as a SMILES string. Active and inactive are the calls of the source. How the source made its calls: active means hit-call score of the fitted dose curve at least 0.9, where 1 is the maximum; inactive means score below 0.9.

Read-out in assay [1]: Interleukin-1 alpha (IL1a), IL1A (gene 3552)
Kind of assay: BSK_KF3CT_IL1a: BioMAP Diversity Plus: KF3CT Assay for Interleukin-1 alpha (IL1a) Biomarker Activity (AID 2283070). To be noted: primary human keratinocytes with fibroblasts; actives raise or lower the signal. The gist of the method:
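Readout is IL-1a level by ELISA, compared bidirectionally with DMSO as baseline. Cells: human keratinocytes co-cultured with foreskin fibroblasts, harvested 24 h post-dose.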

Read-out in assay [2]: TIMP metallopeptidase inhibitor 2 (TIMP2), TIMP2 (gene 7077)
Kind of assay: BSK_KF3CT_TIMP2: BioMAP Diversity Plus: KF3CT Assay for TIMP metallopeptidase inhibitor 2 (TIMP2) Biomarker Activity (AID 2283071). The settings on record: primary human keratinocytes with fibroblasts; actives raise or lower the signal. The gist of the method: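 ELISA readout of TIMP-2 in keratinocyte plus foreskin fibroblast co-cultures (human skin primary cells), 24 h post-dose. Gain or loss of signal fitted relative to DMSO.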

Read-out in assay [3]: Transforming growth factor beta 1 (TGFb1), TGFB1 (gene 7040)
The assay is described as follows: BSK_KF3CT_TGFb1: BioMAP Diversity Plus: KF3CT Assay for Transforming growth factor beta 1 (TGFb1) Biomarker Activity (AID 2283072). To be noted: primary human keratinocytes with fibroblasts; actives raise or lower the signal. The gist of the method: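 Read-out: ELISA for TGF-b1 in keratinocyte/foreskin fibroblast human skin co-culture, 24 h after dosing; bidirectional curve fit vs DMSO baseline; gain or loss of signal scored.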

Read-out in assay [4]: C-C motif chemokine 2 (Homo sapiens) (UniProt P13500)
The assay is described as follows: BSK_KF3CT_MCP1: BioMAP Diversity Plus: KF3CT Assay for Monocyte Chemoattractant Protein 1 (MCP1/CCL2) Biomarker Activity (AID 2283073). To be noted: primary human keratinocytes with fibroblasts; actives raise or lower the signal. The method in brief:
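KF3CT skin co-culture (keratinocytes/foreskin fibroblasts), 24 h post-dose; MCP-1 by ELISA; gain/loss of signal fit bidirectionally vs DMSO baseline.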

Read-out in assay [5]: Matrix Metallopeptidase 9 (MMP9), MMP9 (gene 4318)
Kind of assay: BSK_KF3CT_MMP9: BioMAP Diversity Plus: KF3CT Assay for Matrix Metallopeptidase 9 (MMP9) Biomarker Activity (AID 2283074).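 On AC50: MMP9 protein level quantified by ELISA in the co-culture.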 The settings on record: primary human keratinocytes with fibroblasts; actives raise or lower the signal. The gist of the method: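 Values come from bidirectional fitting relative to DMSO of MMP-9 levels, which were measured by ELISA. Measurements were taken 24 h after chemical dosing of a keratinocyte and foreskin fibroblast co-culture.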

Read-out in assay [6]: urokinase plasminogen activator (uPA), PLAU (gene 5328)
Kind of assay: BSK_KF3CT_uPA: BioMAP Diversity Plus: KF3CT Assay for urokinase plasminogen activator (uPA) Biomarker Activity (AID 2283075). To be noted: primary human keratinocytes with fibroblasts; actives raise or lower the signal. The method in brief: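 Values derive from bidirectional fitting against DMSO controls. Keratinocyte/foreskin fibroblast co-cultures received chemical; 24 h later uPA was detected by ELISA, with SRB total-protein staining in parallel wells for overt cytotoxicity.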

Read-out in assay [7]: CD40, CD40 (gene 958)
The assay is described as follows: BSK_LPS_CD40: BioMAP Diversity Plus: LPS Assay for CD40 Biomarker Activity (AID 2283076). The settings on record: primary human HUVEC with PBMC; actives raise or lower the signal. The method in brief:
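ELISA readout of CD40 in HUVEC/PBMC co-culture (BSK_LPS system), 24 h post-dosing; bidirectional curve fit, DMSO baseline; parallel SRB total-protein staining for cytotoxicity.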

Read-out in assay [8]: E-selectin (Homo sapiens) (UniProt P16581)
Kind of assay: BSK_LPS_Eselectin: BioMAP Diversity Plus: LPS Assay for Eselectin Biomarker Activity (AID 2283077). The settings on record: primary human HUVEC with PBMC; actives raise or lower the signal. The gist of the method: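 ELISA readout of E-selectin, 24 h post-dose, HUVEC + PBMC co-culture (LPS system). Gain or loss of signal vs DMSO baseline, bidirectional fit.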

Read-out in assay [9]: Interleukin-8 (IL8), CXCL8 (gene 3576)
The assay is described as follows: BSK_LPS_IL8: BioMAP Diversity Plus: LPS Assay for Interleukin-8 (IL8) Biomarker Activity (AID 2283078). The settings on record: primary human HUVEC with PBMC; actives raise or lower the signal. The method in brief:
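HUVEC + PBMC co-culture, LPS-activated; test chemicals dosed, IL-8 read by ELISA at 24 h. Bidirectional curve fit vs DMSO baseline (gain or loss of signal).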

Assay [10] in a line: BSK_LPS_SRB: Viability Assessment in the BioMAP Diversity Plus: LPS Assay (AID 2283079).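 Further: total protein by sulforhodamine B absorbance as a cytotoxicity measure; measured one day after compound addition; fitted in both directions against DMSO so loss or gain of signal counts.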 To be noted: primary human HUVEC with PBMC. The gist of the method: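 HUVEC + PBMC co-culture, LPS-stimulated; compound 24 h. 10% TCA fix, 0.1% SRB stain, A560. Bidirectional fit vs DMSO.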
Read-out in assay [11]: Interleukin-1 alpha (IL1a), IL1A (gene 3552)
The assay is described as follows: BSK_LPS_IL1a: BioMAP Diversity Plus: LPS Assay for Interleukin-1 alpha (IL1a) Biomarker Activity (AID 2283080). The settings on record: primary human HUVEC with PBMC; actives raise or lower the signal. The gist of the method:
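HUVEC/PBMC co-culture, LPS system; 24 h after dosing; IL-1a by ELISA; gain or loss of signal fitted bidirectionally vs DMSO baseline.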

Read-out in assay [12]: Monocyte Chemoattractant Protein-1 (MCP1), CCL2 (gene 6347)
The assay is described as follows: BSK_LPS_MCP1: BioMAP Diversity Plus: LPS Assay for Monocyte Chemoattractant Protein-1 (MCP1) Biomarker Activity (AID 2283081).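 On AC50: secreted MCP-1 protein quantified by ELISA in culture supernatant.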 To be noted: primary human HUVEC with PBMC; actives raise or lower the signal. The method in brief: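 ELISA read-out of MCP-1 after 24 h chemical dosing of a human umbilical vein endothelial cell/peripheral blood mononuclear cell co-culture stimulated with LPS. Gain or loss of signal fitted relative to DMSO controls.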

Assay [13] is described as follows: BSK_LPS_PGE2: BioMAP Diversity Plus: LPS Assay for Prostaglandin E2 (PGE2) Biomarker Activity (AID 2283082).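 On AC50: secreted prostaglandin E2 measured by ELISA in LPS-stimulated co-culture.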 To be noted: primary human HUVEC with PBMC; actives raise or lower the signal. The gist of the method:
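ELISA read-out of PGE2 from human umbilical vein endothelial cells co-cultured with peripheral blood mononuclear cells under LPS, 24 h post-dose. Gain or loss of signal scored relative to DMSO baseline.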

Read-out in assay [14]: Macrophage colony-stimulating factor (MCSF), CSF1 (gene 1435)
Kind of assay: BSK_LPS_MCSF: BioMAP Diversity Plus: LPS Assay for Macrophage colony-stimulating factor (MCSF) Biomarker Activity (AID 2283083). The settings on record: primary human HUVEC with PBMC; actives raise or lower the signal. The gist of the method: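 HUVEC + PBMC co-culture (human primary), 24 h post-dose; M-CSF by ELISA; gain/loss of signal fitted bidirectionally vs DMSO baseline.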

Read-out in assay [15]: Tissue Factor, F3 (gene 2152)
Kind of assay: BSK_LPS_TissueFactor: BioMAP Diversity Plus: LPS Assay for Tissue Factor Biomarker Activity (AID 2283084). To be noted: primary human HUVEC with PBMC; actives raise or lower the signal. The method in brief: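 HUVEC/PBMC co-culture, LPS-activated; CD142 ELISA read 24 h post-dose; bidirectional curve fit vs DMSO negative control.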

Read-out in assay [16]: Tumor necrosis factor (Homo sapiens) (UniProt P01375)
The assay is described as follows: BSK_LPS_TNFa: BioMAP Diversity Plus: LPS Assay for Tumour Necrosis Factor alpha (TNFa) Biomarker Activity (AID 2283085). The settings on record: primary human HUVEC with PBMC; actives raise or lower the signal. The method in brief:
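HUVEC/PBMC co-culture, LPS-stimulated; 24 h post-dose; TNFa by ELISA; gain or loss of signal fitted bidirectionally vs DMSO baseline.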

Read-out in assay [17]: Vascular cell adhesion molecule 1 (VCAM1), VCAM1 (gene 7412)
The assay is described as follows: BSK_LPS_VCAM1: BioMAP Diversity Plus: LPS Assay for Vascular cell adhesion molecule 1 (VCAM1) Biomarker Activity (AID 2283086). To be noted: primary human HUVEC with PBMC; actives raise or lower the signal. The gist of the method:
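ELISA read-out of VCAM-1 at 24 h post-dosing in an LPS-driven HUVEC/PBMC primary human co-culture; gain or loss of signal fitted bidirectionally against DMSO baseline. Cytotoxicity tracked in parallel cultures by SRB total-protein staining.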

Read-out in assay [18]: CD38, CD38 (gene 952)
Kind of assay: BSK_SAg_CD38: BioMAP Diversity Plus: SAg Assay for CD38 Biomarker Activity (AID 2283087). The settings on record: primary human HUVEC with PBMC; actives raise or lower the signal. The method in brief:
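Measures CD38 on a human endothelial/PBMC co-culture driven by SEB and TSST-1, 24 h after compound exposure, using ELISA with fluorescence detection; DMSO defines baseline for bidirectional curve fitting.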

Read-out in assay [19]: CD69, CD69 (gene 969)
Kind of assay: BSK_SAg_CD69: BioMAP Diversity Plus: SAg Assay for CD69 Biomarker Activity (AID 2283089).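 On AC50: cell surface CD69 protein quantified by ELISA with fluorescence detection.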 The settings on record: primary human HUVEC with PBMC; actives raise or lower the signal. The method in brief:
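HUVEC co-cultured with PBMC were dosed with chemical, and CD69 was measured by ELISA with fluorescence read-out 24 h later. Bidirectional curve fitting used DMSO as negative control and activity baseline.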

Read-out in assay [20]: CD40, CD40 (gene 958)
The assay is described as follows: BSK_SAg_CD40: BioMAP Diversity Plus: SAg Assay for CD40 Biomarker Activity (AID 2283088). The settings on record: primary human HUVEC with PBMC; actives raise or lower the signal. The method in brief: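 HUVEC/PBMC co-culture, 24 h post-dose; CD40 by ELISA, fluorescence intensity; bidirectional fit vs DMSO negative control.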

Tumor necrosis factor (Homo sapiens), sequence (P01375 whole entry, looked up): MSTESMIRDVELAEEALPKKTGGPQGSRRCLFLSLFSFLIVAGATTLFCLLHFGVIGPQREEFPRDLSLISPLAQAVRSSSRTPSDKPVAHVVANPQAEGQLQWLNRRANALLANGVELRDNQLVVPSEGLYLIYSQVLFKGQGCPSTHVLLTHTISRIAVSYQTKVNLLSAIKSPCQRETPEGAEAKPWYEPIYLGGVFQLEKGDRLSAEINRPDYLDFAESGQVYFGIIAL
E-selectin (Homo sapiens), sequence (P16581 whole entry, looked up): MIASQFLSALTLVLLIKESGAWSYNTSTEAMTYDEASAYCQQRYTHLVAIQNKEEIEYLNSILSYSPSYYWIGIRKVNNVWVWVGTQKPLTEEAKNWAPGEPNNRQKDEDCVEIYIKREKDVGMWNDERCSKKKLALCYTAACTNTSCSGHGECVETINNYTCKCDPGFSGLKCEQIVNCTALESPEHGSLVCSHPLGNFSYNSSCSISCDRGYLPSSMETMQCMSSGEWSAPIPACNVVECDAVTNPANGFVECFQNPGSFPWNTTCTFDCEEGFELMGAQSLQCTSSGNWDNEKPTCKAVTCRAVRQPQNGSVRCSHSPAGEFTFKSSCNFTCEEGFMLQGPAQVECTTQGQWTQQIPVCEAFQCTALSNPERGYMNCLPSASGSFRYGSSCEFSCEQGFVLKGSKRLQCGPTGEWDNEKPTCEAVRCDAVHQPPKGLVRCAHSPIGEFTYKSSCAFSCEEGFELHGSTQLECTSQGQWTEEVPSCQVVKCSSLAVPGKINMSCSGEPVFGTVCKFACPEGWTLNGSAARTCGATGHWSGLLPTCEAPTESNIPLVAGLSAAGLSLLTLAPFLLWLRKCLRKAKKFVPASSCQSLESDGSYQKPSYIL

`Cc1cc(C2CC2)nc(Nc2ccccc2)n1`: the outcome in assay [1], in [2], in [3], in assay [4], in assay [5] and in assay [6] was inactive. Besides, the result in assay [8], in [9], in assay [11], in assay [12], in [15] and in [16] was inactive. Further, the outcome in assay [18] was inactive. For the same molecule, the AC50 in [7] is 14.8 µM (active); in assay [10], 24.7 µM (active); in assay [13] it was 7.61 µM (active); in [14], 20.3 µM (active); in [17] it was 15.7 µM (active); in [19], 28.2 µM (active).

As to `Nc1c(Cl)cc([N+](=O)[O-])cc1Cl`, the outcome in assay [1], in [2], in assay [3], in [4], in [5] and in assay [6] was inactive. Besides, the result in [7], in assay [8], in [9], in [10], in assay [11] and in assay [12] was inactive. Moreover, the result in [13], in assay [14], in assay [15], in [16], in assay [17] and in assay [18] was inactive. For the same molecule, the outcome in [20] and in [19] was inactive.

Consider `CC1=NNC(=O)N(/N=C/c2cccnc2)C1`, for which the outcome in assay [1], in [2], in [3], in assay [4], in [5] and in [6] was inactive. Moreover, the outcome in [7], in [8], in assay [9], in assay [10], in [11] and in assay [12] was inactive. Also, the result in assay [13], in assay [14], in [15], in assay [16], in assay [17] and in assay [18] was inactive. Moreover, the outcome in assay [20] and in [19] was inactive.

With `CSC1=N[C@@](C)(c2ccccc2)C(=O)N1Nc1ccccc1`, the result in assay [1], in [2], in assay [3], in assay [4], in assay [6] and in assay [7] was inactive. The outcome in assay [11], in assay [14], in assay [15], in [16] and in assay [17] was inactive. In addition, the AC50 in assay [5] is 29.9 µM (active); in assay [8], 10.6 µM (active); in assay [9], 1.7 µM (active); in assay [10] it was 20 µM (active); in assay [12] it was 15.2 µM (active); in assay [13] it was 6.96 µM (active). For the same molecule, the AC50 was 14.3 µM (active) in assay [18], 11.4 µM (active) in assay [20] and 11.5 µM (active) in assay [19].

`CC(Oc1cccc(Cl)c1)C(=O)O` (centres undefined): in assay [1], the AC50 was 1.15 µM (active). Besides, the result in assay [2], in [3], in [4], in assay [5], in assay [6] and in assay [7] was inactive. In addition, the result in assay [8], in [9], in [10], in assay [11], in assay [12] and in assay [13] was inactive. Further, the outcome in assay [14], in [15], in assay [16], in [17], in [18] and in [20] was inactive. Further, in [19], the outcome was inactive.

Consider `CCCSP(=O)(OCC)SCCC`, for which the outcome in assay [1], in assay [2], in assay [3], in assay [4], in assay [5] and in [6] was inactive. The result in assay [7], in assay [8], in assay [9], in assay [10], in assay [11] and in assay [12] was inactive. For the same molecule, the outcome in assay [13], in assay [14], in [15], in assay [16], in [17] and in [18] was inactive. In addition, the result in assay [20] and in [19] was inactive.

One may read the AC50 as the concentration giving half of the maximal activity seen.
